Screens deposited in PubChem BioAssay by National Center for Advancing Translational Sciences (NCATS).
Cycloheximide cs: counter-screen hit for Shiga toxin inhibitors, cycloheximide; max response, %; 12% of 300,000 active; AID 2314; cell reporter, cycloheximide protein synthesis inhibition counterscreen; in the data active means max response mostly above about 13%, no sharp cut-off; inactive means mostly below about 14%; further: read at 38.3 µM for the half of the compounds with a filed dose; 0% is about no effect
Sm TGR inh: S. mansoni TGR enzyme inhibition; Q962Y6; 3% of 360,000 active; Potency, µM (series often up to 114 µM), for inactives: at the highest dose activity change, negative = inhibition, hits mostly inhibitors; purified TGR, DTNB reduction, TNB absorbance 405 nm; AID 485364; further: potency means the concentration at half of the fitted maximal effect; on the % scale 0 is the no-effect control and ±100 the full control effect; nearly all actives have a fitted effect of over 60% in size
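TGR 20 nM + NADPH 100 uM (dispensed conc.), cpd preinc 15 min RT; start with NADPH (500 uM addition) then DTNB (15 mM addition). Kinetic TNB absorbance, 405 nm filter. Four-parameter Hill fit across titration.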
Tb PYK inh: inhibitors of Trypanosoma brucei pyruvate kinase; Q57TT1; TbPYK enzyme, Kinase-Glo Plus ATP luminescence, 45 min; Potency, µM (highest dose often 76.8 µM), inactives show at the highest dose activity, negative = inhibition, hits mostly inhibitors; 0.12% of 410,000 active; AID 624173; further: potency means the concentration at half of the fitted maximal effect; on the % scale 0 is the no-effect control and ±100 the full control effect; nearly all actives have a fitted effect of over 50% in size
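Quantitative HTS: titrated library compounds versus trypanosomal pyruvate kinase in TEA buffer (pH 7.2) containing KCl, MgCl2, BSA and Tween-20. Reactions were initiated with ADP, 130 uM final. Kinase-Glo Plus luminescence was read after 45 min at RT.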
LmPK inhibitor: LmPK (Leishmania mexicana) enzyme inhibition; purified LmPK, Kinase-Glo ATP luminescence, 1 h; Potency, µM (top dose mostly 57.5 µM), inactives show at the highest dose activity change, negative = inhibition, usual class: inhibitors; 0.37% of 290,000 active; AID 1721; further: potency means the concentration at half of the fitted maximal effect; on the % scale 0 is the no-effect control and ±100 the full control effect
Target sequence (Q27686 whole entry, looked up): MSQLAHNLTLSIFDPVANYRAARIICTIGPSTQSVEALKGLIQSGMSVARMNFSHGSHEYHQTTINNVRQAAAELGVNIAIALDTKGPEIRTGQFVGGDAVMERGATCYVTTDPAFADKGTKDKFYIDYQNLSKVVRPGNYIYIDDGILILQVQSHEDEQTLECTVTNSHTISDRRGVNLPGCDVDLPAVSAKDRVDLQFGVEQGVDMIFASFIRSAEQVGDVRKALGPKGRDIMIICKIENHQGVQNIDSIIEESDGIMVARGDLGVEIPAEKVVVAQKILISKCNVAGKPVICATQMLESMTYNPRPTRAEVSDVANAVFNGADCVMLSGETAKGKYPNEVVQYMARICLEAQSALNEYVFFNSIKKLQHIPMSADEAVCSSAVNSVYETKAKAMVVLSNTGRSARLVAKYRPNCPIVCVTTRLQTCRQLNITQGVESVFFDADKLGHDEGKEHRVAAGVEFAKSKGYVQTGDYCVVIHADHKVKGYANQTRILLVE
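0.1 nM LmPK, 0.5 mM PEP, 0.1 mM ADP; 50 mM imidazole pH 7.2, 7 mM MgCl2, 50 mM KCl; 1 h RT. Kinase-Glo luminescence readout, normalized to no-enzyme (full inhibition) and uninhibited wells.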
Giardia FBPA inh: Giardia lamblia aldolase inhibition; Potency, µM (highest dose often 59.6 µM), inactives show at the top dose activity, negative = inhibition, most hits filed as inhibitors; A8B2U2; purified Giardia FBPA; 0.71% of 290,000 active; further: potency means the concentration at half of the fitted maximal effect; on the % scale 0 is the no-effect control and ±100 the full control effect; nearly all actives have a fitted effect of over 55% in size
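40 nM FBPA preincubated 10 min at RT with compound (up to 57.5 uM final), then substrate plus GAPDH/TPI/NAD/arsenate coupling and diaphorase/resazurin added. Fluorescence read after 20 min at RT, 525/598 nm.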
Shiga inhibitor: Shiga toxin inhibition | Vero cells, Shiga toxin protein synthesis inhibition reporter | inhibition, % at 38.7 µM | 9.2% of 290,000 active; in the data active means inhibition mostly above about 28%, no sharp cut-off; inactive means mostly below about 43%; further: 0% is about no effect
The depositor's hits bear a star; ? = inconclusive; . = no result given; [ ] = remark or other dose. The entries come from a sample that favours hits as a whole. Unless noted, the call rests on the fitted dose curve; in most records, active means well fitted curve in the direction sought with a large enough effect; inconclusive means small, poorly fitted or top-dose-only effect, or another doubt; inactive means no such curve, though single readings can be large; an effect the other way counts as inactive or inconclusive.

SMILES	Cycloheximide cs	Sm TGR inh	Tb PYK inh	LmPK inhibitor	Giardia FBPA inh	Shiga inhibitor
COc1ccc(CN2CCCCCC2)cc1	-1	18%	21%	4%	-21%	-11
COc1cc(/C=C(\C#N)c2nc3ccc(C)cc3[nH]2)ccc1OC(C)C	.	4%	9%	.	.	.
Cc1ccc(-n2c(SCC(=O)NCc3ccco3)nc3c(sc4ccccc43)c2=O)cc1	53*	-33%	-1%	3%	-3%	119*
Clc1ccc(-n2ncc3c(NCc4cccnc4)ncnc32)cc1Cl	34*	-31%	5%	1%	4%	27
OC[C@@H]1OC(O)[C@@H](O)[C@H](O)[C@@H]1O (stereo not given in full)	-5	.	.	.	-3%	-5
Cc1ccc(NC(=O)CN(C)C(=O)/C=C/c2cccs2)cc1	9.6*	-8%	2%	4%	-3%	-3
CCOc1ccc(NC(=O)Nc2cc(C(C)C)ccc2C)cc1	2	10%	.	-2%	6%	4
COc1ccc(CC(=O)N(CC2CCCO2)c2nc3ccccc3s2)cc1 (stereo not given)	27*	3%	-2%	5%	-5%	11
CCOC(=O)C(O)(c1ccc(NC(=O)NC2CCCCC2)cc1)C(F)(F)F (stereo not given)	20*	6%	-7%	4%	-1%	58
Cc1ccc(-c2cc3c(N=O)c4ccccc4c-3n[nH]2)cc1	-1	-7%	2%	-20%	0%	1
CCCCCCCCCCCCCCC[C@H](O)[C@@H](N)CO	.	.	.	.	0%	.
Cc1cc(C)nc(CCNC(=O)c2cc(COc3c(F)cccc3F)on2)n1	1	14%	0%	-8%	-2%	-6
COc1cc(NC(=O)c2oc3ccccc3c2C)ccc1NC(=O)c1ccco1	29*	4%	-4%	7%	-5%	63*
Cc1ccc(-n2nc(-c3ccco3)cc2C(=O)O)c(C)c1	-2	11µM*	-6%	9%	-17%	-4
O=C(NC(=S)Nc1nc2ccc(F)cc2s1)c1ccco1	32*	-24%	4%	9%[11.5 µM]	?	90*
Cc1ccc(CNC(=O)CCS(=O)(=O)c2cc(Br)cc3c2N(C(=O)C2CC2)CC3)o1	6	28µM*	-12%	3%	-9%	-22
Cc1ccc(SCc2[nH]nc3c2C(c2ccc(C)o2)C(C#N)=C(N)O3)cc1 (stereo not given)	-4	25µM*	1%	7%	?	-5
O=C(N/N=C1\CCCc2ccccc21)c1ccc([N+](=O)[O-])cc1Cl	10	-3%	3%	6%	7%	67
Cc1nc(NC(C)C)c2cnn(CCc3ccccc3)c2n1	19*	-17%	0%	-3%	-20%	39
CCN(C(=O)CSc1ccc2ccccc2n1)C1CCCCC1	.	.	-9%	.	.	.
COc1cccc(CC(=O)N2CCc3nc(-c4ccccc4)c4c(c3C2)CO[C@@H](C)C4)c1	.	.	.	0%[11.5 µM]	7%[12.9 µM]	.
CCOc1ccc(C(c2nnnn2C(C)(C)C)N2CCN(C(=O)c3ccco3)CC2)cc1 (stereo not given)	-2	-13%	1%	-9%	.	20
COc1cc(OC)cc(-n2c(=O)c3ccccc3n(Cc3ccccc3C#N)c2=O)c1	.	-8%	3%	.	.	.
CCOc1cc(CN2CCN(c3cccc(C(F)(F)F)c3)CC2)ccc1O	-5	45µM*	25%	1%	?	-12
CC(C)(C)n1ncc2c(=O)n(CC(=O)Nc3ccccc3)cnc21	12	0%	-8%	2%	1%	17
O=C(N/N=C/c1ccc(N2CCOCC2)s1)c1ccccc1Cl	34*	-26%	-16%	-5%	-7%	109*
C[C@]12CC[C@H]3c4ccc(OC[C@H]5CO5)cc4CC[C@H]3[C@H]1CC[C@@H]2O	.	.	.	.	1%[12.9 µM]	.
Cc1noc(C(=O)Nc2cc(Cl)ccc2O)c1Cl	18	13%	6%	-1%	9%	32
CN1CCN(NC(=O)Nc2cccc(F)c2)CC1	11*	-15%	-3%	-5%	.	50
CN(C(=S)NC(=O)c1ccc(Br)o1)c1ccccc1	11	-17%	-9%	-1%	-23%	30*
